# Source: article PMC7862700, “An all-to-all approach to the identification of sequence-specific readers for epigenetic DNA modifications on cytosine”
# What was measured:
# Assay in all cases: DAPPL (digital affinity profiling via proximity ligation, sequencing); 10 mM Tris-HCl pH 7.5, 50 mM NaCl, 1 mM DTT, 4% glycerol, room temperature, 30 min; GST-TFs on glutathione beads, 16-mer random dsDNA library, 0.1% formaldehyde crosslink after washing; high values mean tight binding
# FEV = target: T1, FEV (Homo sapiens, UniProt Q99581 1-238); conditions: protein: recombinant; tags: N-terminal GST; dsDNA, one strand shown
# T1 sequence: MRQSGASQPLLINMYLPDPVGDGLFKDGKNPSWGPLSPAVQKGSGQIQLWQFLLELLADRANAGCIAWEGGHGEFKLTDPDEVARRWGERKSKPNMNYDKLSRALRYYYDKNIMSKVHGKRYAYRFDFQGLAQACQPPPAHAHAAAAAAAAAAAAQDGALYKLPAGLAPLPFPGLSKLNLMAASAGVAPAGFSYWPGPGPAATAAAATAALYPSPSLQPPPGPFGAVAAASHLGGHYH
# Method in brief: (§1)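 Binding signal is given per hexamer as its read frequency for a factor divided by its frequency in the tag-only sample. GST-fused human transcription factors were expressed in yeast, captured on glutathione beads, barcoded with DNA and pooled with that sample, then incubated with 200 nmole of a 16-mer random double-stranded DNA library in Tris/NaCl/DTT/glycerol buffer for 30 min at room temperature. The pools were then washed, crosslinked, proximity-ligated, amplified by PCR and sequenced on an Illumina NextSeq500.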
# ETV5 = ETV5 (Homo sapiens, UniProt P41161 1-510); conditions: protein: recombinant; tags: N-terminal GST; dsDNA, one strand shown
# Chain of ETV5 (P41161 whole entry): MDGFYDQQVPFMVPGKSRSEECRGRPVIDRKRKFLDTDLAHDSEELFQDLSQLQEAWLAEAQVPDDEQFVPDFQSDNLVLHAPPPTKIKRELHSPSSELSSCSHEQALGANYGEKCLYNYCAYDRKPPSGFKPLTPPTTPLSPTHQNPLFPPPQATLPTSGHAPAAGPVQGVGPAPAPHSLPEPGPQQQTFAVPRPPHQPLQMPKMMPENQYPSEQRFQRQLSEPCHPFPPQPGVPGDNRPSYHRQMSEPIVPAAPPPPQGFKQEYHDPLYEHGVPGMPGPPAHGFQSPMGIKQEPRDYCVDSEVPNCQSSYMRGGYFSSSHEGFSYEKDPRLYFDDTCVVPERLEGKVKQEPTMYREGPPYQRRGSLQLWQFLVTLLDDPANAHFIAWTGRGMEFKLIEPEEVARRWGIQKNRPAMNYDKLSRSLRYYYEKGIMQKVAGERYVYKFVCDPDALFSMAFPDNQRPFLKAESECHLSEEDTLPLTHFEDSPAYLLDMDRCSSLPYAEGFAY
# Method in brief: as §1
# HSF1 = HSF1 (Homo sapiens, UniProt Q00613 1-529); conditions: protein: recombinant; tags: N-terminal GST; chain copies: 3; dsDNA, one strand shown
# Chain of HSF1 (Q00613 whole entry): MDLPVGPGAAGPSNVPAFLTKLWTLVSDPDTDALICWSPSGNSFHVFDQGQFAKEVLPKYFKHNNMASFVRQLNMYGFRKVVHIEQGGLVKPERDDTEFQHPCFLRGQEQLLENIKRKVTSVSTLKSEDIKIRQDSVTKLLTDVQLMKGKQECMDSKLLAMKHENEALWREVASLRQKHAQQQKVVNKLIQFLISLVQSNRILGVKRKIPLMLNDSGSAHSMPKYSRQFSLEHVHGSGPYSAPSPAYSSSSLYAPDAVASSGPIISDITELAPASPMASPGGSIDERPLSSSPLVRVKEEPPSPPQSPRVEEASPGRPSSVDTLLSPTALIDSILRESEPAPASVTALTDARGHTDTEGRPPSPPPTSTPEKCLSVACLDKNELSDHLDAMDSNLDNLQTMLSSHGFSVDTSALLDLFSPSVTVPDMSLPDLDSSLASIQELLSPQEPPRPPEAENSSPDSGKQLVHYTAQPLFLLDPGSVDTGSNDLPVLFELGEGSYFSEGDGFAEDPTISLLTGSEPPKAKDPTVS
# Method in brief: as §1
# SPIC = target: T2, SPIC (Homo sapiens, UniProt Q8N5J4 1-248); conditions: protein: recombinant; tags: N-terminal GST; dsDNA, one strand shown
# T2 sequence: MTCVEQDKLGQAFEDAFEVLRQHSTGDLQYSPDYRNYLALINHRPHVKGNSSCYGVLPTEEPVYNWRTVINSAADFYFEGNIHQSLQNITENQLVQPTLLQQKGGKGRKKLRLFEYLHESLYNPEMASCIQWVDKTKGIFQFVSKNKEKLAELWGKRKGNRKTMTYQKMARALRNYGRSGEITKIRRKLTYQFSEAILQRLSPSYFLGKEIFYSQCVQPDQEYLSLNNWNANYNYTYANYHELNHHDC
# Method in brief: as §1
# ELF4 = ELF4 (Homo sapiens, UniProt Q99607 1-663); conditions: protein: recombinant; tags: N-terminal GST; dsDNA, one strand shown
# Chain of ELF4 (Q99607 whole entry): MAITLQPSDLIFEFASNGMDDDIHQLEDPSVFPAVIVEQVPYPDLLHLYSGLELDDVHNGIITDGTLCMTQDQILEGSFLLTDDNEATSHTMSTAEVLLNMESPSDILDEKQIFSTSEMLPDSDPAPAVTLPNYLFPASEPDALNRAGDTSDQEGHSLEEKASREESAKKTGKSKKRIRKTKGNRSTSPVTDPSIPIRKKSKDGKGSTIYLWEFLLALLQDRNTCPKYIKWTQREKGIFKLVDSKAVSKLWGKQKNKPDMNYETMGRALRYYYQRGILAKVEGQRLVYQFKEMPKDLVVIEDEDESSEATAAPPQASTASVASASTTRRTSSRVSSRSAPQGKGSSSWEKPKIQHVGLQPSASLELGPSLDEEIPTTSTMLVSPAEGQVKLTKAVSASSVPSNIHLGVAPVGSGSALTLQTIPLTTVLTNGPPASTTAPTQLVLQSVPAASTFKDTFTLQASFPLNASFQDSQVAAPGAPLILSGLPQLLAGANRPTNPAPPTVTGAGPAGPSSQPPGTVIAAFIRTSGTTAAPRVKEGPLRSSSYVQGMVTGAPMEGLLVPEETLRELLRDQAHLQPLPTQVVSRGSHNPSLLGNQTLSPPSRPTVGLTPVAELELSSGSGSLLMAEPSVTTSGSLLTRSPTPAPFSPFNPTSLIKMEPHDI
# Method in brief: as §1
# ELK4 = target: T3, ELK4 (Homo sapiens, UniProt P28324-2 1-405); conditions: protein: recombinant; tags: N-terminal GST; dsDNA, one strand shown
# T3 sequence: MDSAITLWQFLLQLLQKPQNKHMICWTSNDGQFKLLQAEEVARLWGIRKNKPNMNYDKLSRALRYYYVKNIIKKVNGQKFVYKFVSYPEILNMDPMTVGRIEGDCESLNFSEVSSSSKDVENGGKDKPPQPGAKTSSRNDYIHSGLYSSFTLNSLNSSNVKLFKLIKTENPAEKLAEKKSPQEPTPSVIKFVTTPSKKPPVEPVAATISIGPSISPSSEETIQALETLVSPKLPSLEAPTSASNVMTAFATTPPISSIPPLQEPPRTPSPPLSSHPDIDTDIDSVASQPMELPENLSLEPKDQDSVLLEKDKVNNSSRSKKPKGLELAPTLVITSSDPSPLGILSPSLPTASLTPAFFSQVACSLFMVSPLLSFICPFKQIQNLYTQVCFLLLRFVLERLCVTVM
# Method in brief: as §1
# ETV2 = target: T4, ETV2 (Homo sapiens, UniProt O00321 1-342); conditions: protein: recombinant; tags: N-terminal GST; dsDNA, one strand shown
# T4 sequence: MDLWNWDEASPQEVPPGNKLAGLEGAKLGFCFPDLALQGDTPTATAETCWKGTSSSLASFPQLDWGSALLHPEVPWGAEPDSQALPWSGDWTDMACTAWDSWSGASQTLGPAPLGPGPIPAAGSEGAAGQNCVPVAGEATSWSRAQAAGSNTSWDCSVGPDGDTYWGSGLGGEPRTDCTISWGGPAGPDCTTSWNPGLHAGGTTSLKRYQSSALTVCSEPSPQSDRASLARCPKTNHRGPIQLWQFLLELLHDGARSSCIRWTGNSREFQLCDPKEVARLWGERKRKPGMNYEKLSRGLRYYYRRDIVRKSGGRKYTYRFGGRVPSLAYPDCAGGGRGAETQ
# Method in brief: as §1
# ELF3 = target: T5, ELF3 (Homo sapiens, UniProt P78545 1-371); conditions: protein: recombinant; tags: N-terminal GST; dsDNA, one strand shown
# T5 sequence: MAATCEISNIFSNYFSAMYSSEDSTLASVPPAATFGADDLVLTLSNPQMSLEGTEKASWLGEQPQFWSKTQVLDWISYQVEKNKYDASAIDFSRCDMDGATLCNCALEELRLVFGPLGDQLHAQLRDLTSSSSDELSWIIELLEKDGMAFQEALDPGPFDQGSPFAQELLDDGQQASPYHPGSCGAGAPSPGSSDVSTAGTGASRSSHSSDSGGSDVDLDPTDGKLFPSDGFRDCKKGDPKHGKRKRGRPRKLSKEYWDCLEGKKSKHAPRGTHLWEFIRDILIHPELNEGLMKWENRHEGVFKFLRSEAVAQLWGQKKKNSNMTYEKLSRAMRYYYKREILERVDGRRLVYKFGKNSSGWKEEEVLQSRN
# Method in brief: as §1
# CRX = CRX (Homo sapiens, UniProt O43186 1-299); conditions: protein: recombinant; tags: N-terminal GST; dsDNA, one strand shown
# Chain of CRX (O43186 whole entry): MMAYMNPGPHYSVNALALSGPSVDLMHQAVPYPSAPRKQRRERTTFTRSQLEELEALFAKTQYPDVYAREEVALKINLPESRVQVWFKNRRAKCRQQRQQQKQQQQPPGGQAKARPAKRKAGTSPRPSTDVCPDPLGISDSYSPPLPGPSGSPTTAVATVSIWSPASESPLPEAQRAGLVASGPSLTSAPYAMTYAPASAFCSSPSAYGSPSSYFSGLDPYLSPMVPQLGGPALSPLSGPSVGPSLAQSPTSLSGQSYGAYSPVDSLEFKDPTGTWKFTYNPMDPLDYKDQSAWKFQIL
# Method in brief: as §1
# ETV1 = ETV1 (Homo sapiens, UniProt P50549 1-477); conditions: protein: recombinant; tags: N-terminal GST; dsDNA, one strand shown
# Chain of ETV1 (P50549 whole entry): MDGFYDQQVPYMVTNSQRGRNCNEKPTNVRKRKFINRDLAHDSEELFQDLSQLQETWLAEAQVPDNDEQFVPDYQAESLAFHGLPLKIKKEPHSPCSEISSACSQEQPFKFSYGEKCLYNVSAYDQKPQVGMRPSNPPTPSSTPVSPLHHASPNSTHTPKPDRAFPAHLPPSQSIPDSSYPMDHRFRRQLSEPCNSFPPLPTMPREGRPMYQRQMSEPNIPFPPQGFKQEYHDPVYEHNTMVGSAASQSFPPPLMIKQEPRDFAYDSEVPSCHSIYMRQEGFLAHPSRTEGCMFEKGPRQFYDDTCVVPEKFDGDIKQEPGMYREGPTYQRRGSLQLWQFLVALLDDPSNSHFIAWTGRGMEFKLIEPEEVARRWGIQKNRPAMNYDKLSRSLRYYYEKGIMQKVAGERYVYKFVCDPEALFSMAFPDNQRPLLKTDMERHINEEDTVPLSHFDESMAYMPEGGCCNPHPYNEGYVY
# Method in brief: as §1
# ERF = target: T6, ERF (Homo sapiens, UniProt P50548 1-548); conditions: protein: recombinant; tags: N-terminal GST; dsDNA, one strand shown
# T6 sequence: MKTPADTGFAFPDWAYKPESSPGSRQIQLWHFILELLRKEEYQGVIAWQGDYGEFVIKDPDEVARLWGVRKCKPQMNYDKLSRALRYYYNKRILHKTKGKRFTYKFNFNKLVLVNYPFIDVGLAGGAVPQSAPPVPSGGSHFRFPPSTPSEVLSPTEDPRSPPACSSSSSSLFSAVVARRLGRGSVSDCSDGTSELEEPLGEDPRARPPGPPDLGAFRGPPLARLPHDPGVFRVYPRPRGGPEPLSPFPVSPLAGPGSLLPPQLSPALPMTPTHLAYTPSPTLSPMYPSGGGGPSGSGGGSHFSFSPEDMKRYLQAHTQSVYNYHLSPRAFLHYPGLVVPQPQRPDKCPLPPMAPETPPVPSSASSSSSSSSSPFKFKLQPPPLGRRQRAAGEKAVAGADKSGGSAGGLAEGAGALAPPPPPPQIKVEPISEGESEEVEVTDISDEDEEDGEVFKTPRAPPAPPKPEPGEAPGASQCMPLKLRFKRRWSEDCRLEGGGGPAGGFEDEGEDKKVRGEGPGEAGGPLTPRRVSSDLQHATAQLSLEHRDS
# Method in brief: as §1
# ETV3L = target: T7, ETV3L (Homo sapiens, UniProt Q6ZN32 1-361); conditions: protein: recombinant; tags: N-terminal GST; dsDNA, one strand shown
# T7 sequence: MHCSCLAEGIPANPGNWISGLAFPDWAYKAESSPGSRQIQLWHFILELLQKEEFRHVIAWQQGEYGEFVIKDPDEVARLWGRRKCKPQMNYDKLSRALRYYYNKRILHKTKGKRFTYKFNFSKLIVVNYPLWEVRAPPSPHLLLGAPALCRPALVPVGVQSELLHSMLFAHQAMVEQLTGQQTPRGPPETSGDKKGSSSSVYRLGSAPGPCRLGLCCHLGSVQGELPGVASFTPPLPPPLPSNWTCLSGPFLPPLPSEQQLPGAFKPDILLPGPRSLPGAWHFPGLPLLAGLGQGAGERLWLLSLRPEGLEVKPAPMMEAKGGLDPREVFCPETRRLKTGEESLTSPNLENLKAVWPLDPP
# Method in brief: as §1
# ETS2 = target: T8, ETS2 (Homo sapiens, UniProt P15036 1-469); conditions: protein: recombinant; tags: N-terminal GST; dsDNA, one strand shown
# T8 sequence: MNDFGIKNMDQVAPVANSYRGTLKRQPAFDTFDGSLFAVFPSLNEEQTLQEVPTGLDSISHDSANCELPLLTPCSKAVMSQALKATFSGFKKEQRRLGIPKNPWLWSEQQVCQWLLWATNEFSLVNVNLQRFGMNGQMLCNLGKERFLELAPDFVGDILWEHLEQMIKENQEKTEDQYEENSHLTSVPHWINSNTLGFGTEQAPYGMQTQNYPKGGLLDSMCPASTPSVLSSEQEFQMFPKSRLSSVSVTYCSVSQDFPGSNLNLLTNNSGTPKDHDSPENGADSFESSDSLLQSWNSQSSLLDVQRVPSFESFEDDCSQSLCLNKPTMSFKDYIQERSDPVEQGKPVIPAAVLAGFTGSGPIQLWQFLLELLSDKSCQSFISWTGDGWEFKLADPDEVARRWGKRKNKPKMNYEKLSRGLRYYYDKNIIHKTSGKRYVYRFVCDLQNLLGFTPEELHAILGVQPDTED
# Method in brief: as §1
# SPDEF = target: T9, SPDEF (Homo sapiens, UniProt O95238 1-335); conditions: protein: recombinant; tags: N-terminal GST; dsDNA, one strand shown
# T9 sequence: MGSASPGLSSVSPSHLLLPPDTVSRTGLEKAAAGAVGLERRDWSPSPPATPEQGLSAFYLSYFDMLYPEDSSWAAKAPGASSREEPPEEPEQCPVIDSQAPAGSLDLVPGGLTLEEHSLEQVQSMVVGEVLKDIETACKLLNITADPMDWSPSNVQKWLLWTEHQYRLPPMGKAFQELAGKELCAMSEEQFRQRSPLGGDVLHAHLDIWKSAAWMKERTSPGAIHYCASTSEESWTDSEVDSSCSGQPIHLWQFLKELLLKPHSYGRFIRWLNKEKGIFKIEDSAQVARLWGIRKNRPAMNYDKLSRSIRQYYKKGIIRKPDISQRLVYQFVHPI
# Method in brief: as §1
# ETV7 = target: T10, ETV7 (Homo sapiens, UniProt Q9Y603 1-341); conditions: protein: recombinant; tags: N-terminal GST; dsDNA, one strand shown
# T10 sequence: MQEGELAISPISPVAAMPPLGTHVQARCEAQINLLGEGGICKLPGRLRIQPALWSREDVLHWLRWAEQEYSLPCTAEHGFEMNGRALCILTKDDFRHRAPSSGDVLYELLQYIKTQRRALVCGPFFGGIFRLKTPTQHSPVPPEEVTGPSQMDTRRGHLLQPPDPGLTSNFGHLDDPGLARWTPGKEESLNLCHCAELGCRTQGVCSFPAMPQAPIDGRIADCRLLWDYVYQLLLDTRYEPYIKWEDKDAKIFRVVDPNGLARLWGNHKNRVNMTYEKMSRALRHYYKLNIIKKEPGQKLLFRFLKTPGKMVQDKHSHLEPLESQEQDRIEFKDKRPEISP
# Method in brief: as §1
# ELF5 = target: T11, ELF5 (Homo sapiens, UniProt Q9UKW6-2 1-255); conditions: protein: recombinant; tags: N-terminal GST; dsDNA, one strand shown
# T11 sequence: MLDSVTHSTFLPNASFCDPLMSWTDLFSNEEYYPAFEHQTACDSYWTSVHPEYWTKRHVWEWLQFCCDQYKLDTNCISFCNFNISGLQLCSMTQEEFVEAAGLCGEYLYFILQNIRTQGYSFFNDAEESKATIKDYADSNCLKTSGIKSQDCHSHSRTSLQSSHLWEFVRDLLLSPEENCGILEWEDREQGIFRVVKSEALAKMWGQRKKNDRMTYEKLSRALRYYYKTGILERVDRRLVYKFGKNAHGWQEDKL
# Method in brief: as §1
# ETV3 = target: T12, ETV3 (Homo sapiens, UniProt P41162-2 1-143); conditions: protein: recombinant; tags: N-terminal GST; dsDNA, one strand shown
# T12 sequence: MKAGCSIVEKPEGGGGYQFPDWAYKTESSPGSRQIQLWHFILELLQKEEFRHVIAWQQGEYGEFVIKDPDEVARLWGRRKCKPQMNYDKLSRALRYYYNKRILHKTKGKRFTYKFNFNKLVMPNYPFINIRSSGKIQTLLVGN
# Method in brief: as §1
# ETV6 = ETV6 (Homo sapiens, UniProt P41212 1-452); conditions: protein: recombinant; tags: N-terminal GST; dsDNA, one strand shown
# Chain of ETV6 (P41212 whole entry): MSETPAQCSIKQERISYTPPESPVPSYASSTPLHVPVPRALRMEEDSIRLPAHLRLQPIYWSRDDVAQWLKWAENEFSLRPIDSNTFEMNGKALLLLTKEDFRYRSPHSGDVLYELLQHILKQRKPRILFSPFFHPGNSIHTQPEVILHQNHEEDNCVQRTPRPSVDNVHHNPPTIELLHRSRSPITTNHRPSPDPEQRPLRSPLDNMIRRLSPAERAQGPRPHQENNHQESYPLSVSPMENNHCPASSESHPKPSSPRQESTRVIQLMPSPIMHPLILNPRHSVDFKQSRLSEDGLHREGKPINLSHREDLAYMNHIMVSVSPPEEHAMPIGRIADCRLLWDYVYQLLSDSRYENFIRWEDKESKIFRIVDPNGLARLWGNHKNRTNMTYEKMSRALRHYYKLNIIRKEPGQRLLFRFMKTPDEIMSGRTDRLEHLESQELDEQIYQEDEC
# Method in brief: as §1
sequence,measurement,setting,value
TATGGT,binding signal,FEV,"1.24 fold enrichment (6-mer frequency, TF over GST control)"
same,binding signal,ETV5,"1.38 fold enrichment (6-mer frequency, TF over GST control)"
same,binding signal,HSF1,"1.16 fold enrichment (6-mer frequency, TF over GST control)"
same,binding signal,SPIC,"1.49 fold enrichment (6-mer frequency, TF over GST control)"
same,binding signal,ELF4,"1.34 fold enrichment (6-mer frequency, TF over GST control)"
same,binding signal,ELK4,"1.44 fold enrichment (6-mer frequency, TF over GST control)"
same,binding signal,ETV2,"1 fold enrichment (6-mer frequency, TF over GST control)"
same,binding signal,ELF3,"1.5 fold enrichment (6-mer frequency, TF over GST control)"
same,binding signal,CRX,"1.29 fold enrichment (6-mer frequency, TF over GST control)"
same,binding signal,ETV1,"1.27 fold enrichment (6-mer frequency, TF over GST control)"
same,binding signal,ERF,"1.18 fold enrichment (6-mer frequency, TF over GST control)"
same,binding signal,ETV3L,"1.24 fold enrichment (6-mer frequency, TF over GST control)"
same,binding signal,ETS2,"1.33 fold enrichment (6-mer frequency, TF over GST control)"
same,binding signal,SPDEF,"1.35 fold enrichment (6-mer frequency, TF over GST control)"
same,binding signal,ETV7,"1.21 fold enrichment (6-mer frequency, TF over GST control)"
same,binding signal,ELF5,"1.24 fold enrichment (6-mer frequency, TF over GST control)"
same,binding signal,ETV3,"1.34 fold enrichment (6-mer frequency, TF over GST control)"
same,binding signal,ETV6,"1.24 fold enrichment (6-mer frequency, TF over GST control)"
